From the supplement of paper PMC12632987
The full ranking holds about 1,800 sequences; the median of “median log2 fold change of GCK-ALFA target abundance (FLAG IP / Myc IP barcode read proportion)” is about 0.14, and the lowest 2% start at about -0.84. The full list was thinned out, with the lowest values kept by preference.

B1: traf2_out_16_104_1406 (protein)
chain: AAATQAAFDAIIAELNKIAEELGKIANKIYKKMETASPELKEKLTDALVDASELRRQALEAAVAAAQARATGGDLAAAQATLAELKKKAEEVKKKAEELF
B2: traf2_out_14_149_1255 (protein)
chain: SETEKKRKALEEARALMEEIAAILEAALAAGSTEVDRERLRALVEEARAILREQGFVLGHLLAIEEMLATTEEFTLADIEALLAEVRRAAESLAVLAEML
B3: traf2_out_6_3_2517 (protein)
chain: MEESIRKDARTVLENMGITTVEQLKKLVEANVNAVKKLVSRKDVDRADLAAANSVLNLTRAMVEVAAETLPDLTEEDVKEMNALIDEARELIEKKKKELE
B4: traf2_out_20_38_2040 (protein)
chain: EEEKEEEERLLEIAKKATEVADKTEAWVEEKLAAGVSPEEIIAETKKLITEKLAAIGKEEEAKELIERLDTLAAAGEVRRGVVLVMARAAAIVYQKEQEE
B5: traf2_out_20_3_2223 (protein)
chain: EELKREIEEELRKIEELLEKAKPLLPEEDYKKLKELLEKAREALETDLTDALVYLSELRRLALELAQEARAAGNEELAKLLEEMAERANRAAGLVLKAIE
B6: traf2_out_14_166_1275 (protein)
chain: MSPEEIERIRKIVDELEPLTDAAVARLEAILAANADKLTPEQLARVRALLDLARRNIGSSAINAIREIAAIFAAAGLAEAAAAARALADELEAKLKELNK
B7: traf2_out_18_167_1835 (protein)
chain: EEEKEKKRNELLDEMIDISEHYRAAIEYLELLAKDPKEAEAKKEEYMKKIDKDPELVAKIKEVLALPDEERKKAAKALADEVYDERQKKMQELWDKREAV
B8: traf2_out_20_38_2012 (protein)
chain: SEEEKEKEKEEKLIEHANEAYDRAEAWVAALQAAGKSVAEIAAEAKKRIRELLTAHGLEEEAEELIEDVDRVLDSPDAERLIVQILARAETLVFQKELQK
B9: traf2_out_13_95_1095 (protein)
chain: SAEVAAKINAIADKMLDEVLKILEELLKKMEKAGKLVEEVKEALDLAEKRSINEAIHLLKELAKKYPEFKEEFEEAIKKIEEIKREAGREVAKILKEEEE
B10: traf2_out_15_48_1341 (protein)
chain: SVEELRAVASEIADEIDAAKDAVAAELEALRPSAAPEQRAPLAEAIDAARHGRGQNTVLALLDRLEPLLAPEQAARVAALRDRLRAVVRAASARMAEVLK
B11: traf2_out_18_3_1931 (protein)
chain: SEEERKEVSDKIDEIVDDARARAERELERAREELPEKREEIDRLRAALEAGAAPFGILDALAELYEEAGKEEEAKEIEEYLSEKRKEMQELVDEYEKLIK
B12: traf2_out_11_169_847 (protein)
chain: EQEEKNRQIIDKALELEDKAKEELKKHALALAREAGLDVAEVEAIFEKHKGKSLSAIAAALIRWFREQGKEEAAAAVEAKYEELKEEINKKMTEFLKELE
B13: traf2_out_11_169_812 (protein)
chain: EEKEKNRKINDFALELNDEAKKELLKHAKALAKKAGLDVAEVEAIFEKHKNSSLSAVAAALIAYFKSKGKEEEAAAVLAKYEELKEEINKKVTEKIKELE
B14: traf2_out_17_178_1659 (protein)
chain: NKEEARAEISAATDELIDLTEATADRLLAILEADGTASPEELAALREARRLGSATTTRALMEAAVPRSPRSAEVAALLDDFTKRSGELAKKIAEAYKKYE
B15: traf2_out_8_174_2574 (protein)
chain: SERERLRIVSEVLTEFADILDEAEERLEALKDLPLEELRKESQKILDEALKRIDEIEERRVKEVDEETAELIRRAARSAKQQLRNMVEGTIKRKELREKA
B16: traf2_out_11_169_824 (protein)
chain: AEAERNRKINDKALELNDKAKEKLKEFALELAKKAGLDVEEVKAIFEKHKGASLSAIAAALIEYFRSKGKEEEAEAVLKKYEELKDEINKEMAKFLKELE
B17: traf2_out_12_165_941 (protein)
chain: SMRERTEEIVRRAEEEIRRIADAAIAEIRANPDLTPEEVAALRERAVDEMVEVRQRALNELYKAGASIDELAEASERLRRVFDEARARLDAAAAEHLAAR
B18: traf2_out_11_169_848 (protein)
chain: EEEEKNRKIIDKALELNDKAKEELRAHALALAKKAGLDTAAVEAIFEANKGKSLSAVAAALIAWFKAQGKDAEAAAVEAKYEELKEKINKEMTKFLKELE
B19: traf2_out_6_169_2491 (protein)
chain: SMAEELKKEAERHLKTAKELYEIAKTIYNQAINNKNYENIDDYIEALETIKNAYKHHYDKAIEYYKKLGNEEEAEKLEKEKEKKLKEIDEMIKKLKELKK
B20: traf2_out_14_17_1291 (protein)
chain: DIIEKLEEILKTAKELAKKYPELKLELTQLERKAESALVLAEMYEEDPSYKPELIQGLKNLIKLAKEVAEKLKPISAEAVKKLEEMEETAKEILKEVEAE
B21: traf2_out_20_3_2179 (protein)
chain: EELEEELEEELEEALELIKEAAKLADEETAKKLEELAERLKESRELSYEDRLVELSEIRRELLELAEAAKAAGKEELAAVLEEAAEELNEAMNLVYEIIE
B22: traf2_out_20_38_2003 (protein)
chain: SEEEEEERKLEEIIEVANEAYDEATERIAAMVAAGKTVEEIAAEVRAEVTRLLDAAGLEEERDELLADIDRALASPNALRLFARILARARALVKQKELNK
B23: traf2_out_20_38_2002 (protein)
chain: SMEEEEEERLKEIIDVANEAYDEATERIEALRAAGKSVEEIAAIVRAEVAELLDAAGLEEERDELLADIDRALSSPDALRLFARILARARALVKQKELNE
B24: traf2_out_13_95_1094 (protein)
chain: SKEVAEKIMEIADKMLDESLEVLKKLLEEMKKKGKLEEEIKEVLELAENQSINEAIHKLKELAKKYPEVKELLEKAIEELEEIRRKAGKEVAKILKEEKE
B25: traf2_out_8_174_2572 (protein)
chain: DEEKRLKVVADFSTEMADILDEFEEELKKASDLPLEELKKKAEELKKEALEKIDKLKKEWEAKVDEETAKLVQRAANSAKQQIENMAKGAILRKELEDAA
B26: traf2_out_16_177_1462 (protein)
chain: ELDKIMDRIVVLSKIKRAAEYAIENKKEEAEKYLKEAEKEAEEAGDEEGLKKIKELKELMEKNTEEAKKKLKELAKEAQKEAGKLVDEAEALLKARAAAE
B27: traf2_out_20_38_2031 (protein)
chain: SEEEEEKKRLEEAIKVANDAYDRYTERFAALRAAGRTVEEMAAETRAEVRELLTAAGLEEEAEELIADIDLALGSPEAERLLVRILARAEALVWQKKKNE
B28: traf2_out_11_169_830 (protein)
chain: EEAEKNRKINDFALELEEKAKEEFKKFVLELAKEEGLDVEEIKKIFEENKNKSLSAIAAAVIEYFKSKGKEEAAEKVLKKYEELKEKINKEATEKIKELE
B29: traf2_out_6_156_2413 (protein)
chain: MVEKIFEETLKKVEELIKKLSKASEEKKISYISKIAGTVYKALQQLREAGASLEEIKEFSERLKKEIEKLLKEAGLDEKTRNLVLSSVNAVFTVAIEEAK

Target: T1, TRAF2, Q12933
T1 chain: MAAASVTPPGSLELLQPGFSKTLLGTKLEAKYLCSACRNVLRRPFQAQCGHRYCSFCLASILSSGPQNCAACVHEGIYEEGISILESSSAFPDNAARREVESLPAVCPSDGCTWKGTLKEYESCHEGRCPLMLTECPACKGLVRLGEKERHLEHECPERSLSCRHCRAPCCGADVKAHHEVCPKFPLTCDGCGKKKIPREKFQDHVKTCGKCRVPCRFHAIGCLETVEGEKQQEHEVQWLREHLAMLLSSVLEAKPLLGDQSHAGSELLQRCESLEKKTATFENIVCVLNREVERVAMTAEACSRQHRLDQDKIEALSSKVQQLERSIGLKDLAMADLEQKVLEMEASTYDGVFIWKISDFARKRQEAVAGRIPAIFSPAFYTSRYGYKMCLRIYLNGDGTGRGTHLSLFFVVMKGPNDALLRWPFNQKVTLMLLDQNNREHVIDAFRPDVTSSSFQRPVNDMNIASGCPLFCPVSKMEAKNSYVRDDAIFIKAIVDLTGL
Assay: median log2 fold change of GCK-ALFA target abundance (FLAG IP / Myc IP barcode read proportion) (log2 ratio); each designed protein is fused to an ALFA-tag nanobody in HEK293 cells to bring the named protein to FLAG-tagged glucokinase (GCK); Myc marks an untargeted standard; higher = target protein stabilised (more abundant)
Conditions: target protein: 3xFLAG-MCP-GCK-ALFA reporter; HEK293 landing pad (RPLP)
In short: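 An ALFA-nanobody-fused binder library was recombined into HEK293 landing-pad cells and induced with 2 μg mL^−1 doxycycline. Cells were transfected with a plasmid expressing a FLAG-tagged target and a Myc-tagged standard. After 48 h, lysates underwent anti-FLAG and anti-Myc immunoprecipitation, and circular RNA barcodes were reverse transcribed, amplified and sequenced. Target abundance is the per-binder median log2 ratio of FLAG to Myc barcode read proportions. Barcodes needed ≥10^−7 proportion in both replicates, binders ≥3 barcodes per replicate, and a 10^−6 pseudocount was added; the two replicates were pooled.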

Row | Binder | median log2 fold change
1 | B1 | 0.196
2 | B2 | -0.105
3 | B3 | -1.1
4 | B4 | 0.281
5 | B5 | 0.163
6 | B6 | 0.268
7 | B7 | 0.297
8 | B8 | 0.283
9 | B9 | -0.132
10 | B10 | 0.194
11 | B11 | 0.304
12 | B12 | -0.218
13 | B13 | 0.302
14 | B14 | 0.0548
15 | B15 | -0.187
16 | B16 | 0.0712
17 | B17 | -0.0195
18 | B18 | -0.138
19 | B19 | -0.373
20 | B20 | 0.128
21 | B21 | -0.145
22 | B22 | -0.767
23 | B23 | -1.43
24 | B24 | -0.0821
25 | B25 | 0.209
26 | B26 | -0.0546
27 | B27 | -0.852
28 | B28 | 0.00164
29 | B29 | 0.231
